Bioassay records: PubChem, National Center for Advancing Translational Sciences (NCATS)
Compounds with a hit are over-represented: about 1.7% of the library has one in this group of screens.
PTHR1 agonist = PTHR1 (human) receptor agonism; Q03431; HEK293 GP2 PTHR1 cells, GloSensor cAMP luminescence, 1 h; Potency, µM (titrated, usually from 115 µM), usual class: activators; 0.075% of 410,000 active; note: nearly all actives have a fitted effect of over 55% in size
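HEK-293-derived GP2 cells expressing PTHR1 and a GloSensor cAMP reporter, 3,000/well, plated overnight, given luciferin plus IBMX (each 0.5 mM as added) for 1 h at 37 °C, then compound for 1 h at 37 °C. Luminescence was read after 15 min at room temperature.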
GLP-1R inv ag = GLP-1 receptor (human) inverse agonism. P43220. HEK293 GLP-1R CRE-luciferase, luminescence, 24 h; GLP-1R form is constitutively active. Potency, µM (doses to about 38.3 µM), usual class: inhibitors. 1.6% of 410,000 active. AID 624417; note: nearly all actives have a fitted effect of over 55% in size
Target sequence (P43220 whole entry, looked up): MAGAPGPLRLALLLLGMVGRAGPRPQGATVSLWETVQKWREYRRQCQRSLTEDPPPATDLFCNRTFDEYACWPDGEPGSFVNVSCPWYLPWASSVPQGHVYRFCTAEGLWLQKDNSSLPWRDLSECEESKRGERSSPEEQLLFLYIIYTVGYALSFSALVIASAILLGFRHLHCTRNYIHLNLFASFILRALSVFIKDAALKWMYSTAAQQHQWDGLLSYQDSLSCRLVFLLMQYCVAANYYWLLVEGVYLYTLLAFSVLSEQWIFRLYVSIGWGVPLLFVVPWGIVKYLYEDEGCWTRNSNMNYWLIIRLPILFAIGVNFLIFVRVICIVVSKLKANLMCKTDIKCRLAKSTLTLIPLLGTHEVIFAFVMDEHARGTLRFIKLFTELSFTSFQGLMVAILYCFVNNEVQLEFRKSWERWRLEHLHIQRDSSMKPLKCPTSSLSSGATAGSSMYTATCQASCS
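Inverse agonism was detected as reduced cAMP-driven luciferase luminescence after 24 h compound treatment. The cells were HEK293 clones expressing constitutively active human GLP-1R with the reporter. Reporter-only and GPR119 cell lines served as counterscreen controls.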
GLP-1R agonist = activates the human GLP-1 receptor; HEK293 GLP-1R CRE-luciferase, luminescence, 4-6 h; cells express a hypersensitive GLP-1R form; Potency, µM (titrated, usually from 45.6 µM), most hits filed as activators; 0.007% of 380,000 active; P43220
GLP1R cytotox = cytotoxic in the GLP-1 receptor inverse agonist counter-screen. HEK293 cAMP-luciferase reporter cells, luminescence, 24 h. Potency, µM (highest dose often 38.3 µM), usual class: inhibitors. 0.13% of 410,000 active. AID 624418;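 note: loss of luciferase light is scored as toxicity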
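1536-well qHTS counterscreen of the MLSMR; 200 cells/uL, 12 h pre-incubation, 23 nL cpd, 24 h at 37 deg C 5% CO2, luciferase detection reagent, 12 min RT, luminescence. Inhibition = undesired.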
Numbers stand for hits; – = inactive; ? = inconclusive; · = no result shown; [ ] = remark or other dose. Calls come from the whole dose curve; as a rule, active = well fitted curve in the direction sought with a large enough effect; inconclusive = small, poorly fitted or top-dose-only effect, or another doubt; inactive = no such curve, though single readings can be large; an effect the other way counts as inactive or inconclusive.

SMILES | PTHR1 agonist | GLP-1R inv ag | GLP-1R agonist | GLP1R cytotox
CCCn1cnc2c(SCc3ccccc3)nc(N)nc21 | – | – | ? | –
COc1ccc(C2CC(c3cccs3)=NN2C(=O)CSc2nc3ccccc3s2)cc1 (centres undefined) | – | ? | – | –
CC(C)(C)OC(=O)N(CCc1ccccc1)Cc1ccccc1OCc1ccc(NC(=O)C2CCC2)cc1 | – | 3.5µM | – | –
CCc1ccccc1NC(=O)Nc1ccc2c(c1)N(CC)C(=O)c1ccccc1S2 | – | 5µM | · | –
COc1cc(/C=C2/C(=O)NN(c3ccc(Cl)cc3)C2=O)cc(OC)c1O | – | 3.98µM | – | ?
O=C(/C(=C\c1ccccc1)c1nc2ccccc2[nH]1)c1ccc(Cl)cc1 | – | ? | – | ?
CCOC(=O)c1cnc(-n2nc(C)cc2C)nc1NCc1ccccc1 | – | 3.5µM | – | ?
Cc1ccc(-n2cccn2)c(CN2CCCC(C(=O)c3sccc3C)C2)c1 (centres undefined) | – | ? | – | 11µM
N#Cc1ccc(OCC(O)CN2CCN(C(c3ccccc3)c3ccccc3)CC2)cc1 (centres undefined) | – | 7.1µM | – | –
CC(C)(C=O)Cc1cc(C(C)(C)C)c(O)c(C(C)(C)C)c1 | – | 11µM | – | –
Cc1ccc(C)c(C(C)NC(=O)C2CCCC2)c1 (centres undefined) | – | – | – | –
COc1ccccc1-c1c(-c2ccc(O)cc2O)n[nH]c1C(F)(F)F | – | 11µM | – | –
Cc1cccc(OCC(=O)NC2CCCc3ccccc32)c1C (centres undefined) | – | 2µM | – | –
S=C1NC[C@H](CC2CCCCC2)N1CC1CCCCC1 | – | 4.5µM | – | 5.6µM
COc1cccc(C(=O)Nc2nnc(C(C)C)s2)c1 | – | 11µM | – | –
CCN(CC)CCC[C@H](C)Nc1c2ccc(Cl)cc2nc2ccc(OC)cc12 | · | · | – | ·
C/C(=N\NC(=O)c1n[nH]c2c1CCC2)c1ccco1 | – | 1.8µM | – | –
CCCC(c1nnnn1Cc1ccco1)N1CCN(c2cc(Cl)ccc2C)CC1 (centres undefined) | – | 5.01µM | – | –
COc1ccccc1OCc1ccc(C(=O)c2ccccc2)cc1 | – | ? | – | –
CC(C)(C)c1cc(C(=O)NNC(=O)Nc2cccc(Cl)c2)n(Cc2ccccc2)n1 | – | 5µM | – | –
C/C(=N\Nc1nc2ccccc2nc1C)c1ccccc1O | – | ? | – | –
O=C(C1CCCCC1)N(Cc1cccnc1)c1nc2ccc(F)cc2s1 | – | 11µM | · | –
CCOC(=O)C1(Cc2ccc(OC)cc2)CCN(C(=O)c2ccoc2C)CC1 | – | ? | – | –
O=C(CCl)N1CCN(S(=O)(=O)c2ccc3ccccc3c2)CC1 | – | 10µM | – | ?
CN1CCc2nc3sc(C(=O)Nc4ccccc4C(F)(F)F)c(N)c3cc2C1 | – | – | · | –
SMILES | PTHR1 agonist | GLP-1R inv ag | GLP-1R agonist | GLP1R cytotox
Cc1ccsc1/C=N\NC(=O)c1n[nH]c2c1CCC2 | – | 2.8µM | – | ?
COc1ccc(CSc2nnc(Cc3sc(-c4ccccc4)nc3-c3ccccc3)o2)cc1 | – | 10µM | – | –
CCCn1nnc(NC(=O)COc2cc(C)ccc2C(C)C)n1 | – | – | – | –
COc1ccc(C(=O)NC(Nc2ccccc2)C(Cl)(Cl)Cl)cc1 (centres undefined) | – | 7.1µM | – | –
O=c1c2ccccc2sc2c(CO)ccc(NCCN3CCCCC3)c12 | – | 10µM | – | 7.9µM
CCCCn1c(C2CC(=O)N(c3ccc(OCC)cc3)C2)nc2ccccc21 (centres undefined) | – | – | · | –
O=c1[nH]c(=O)c2nc(-c3ccc(Cl)cc3)cnc2[nH]1 | 14.1µM | – | – | –
O=C(CCC(=O)c1ccc(F)cc1)Nc1cccc(S(=O)(=O)Nc2cccc(Cl)c2)c1 | – | 10µM | – | –
CCOc1ccc(NS(=O)(=O)c2cccc(C(=O)NCC3(N(C)C)CCCCC3)c2)cc1 | – | 10µM | – | –
O=C(O)c1ccc(N/N=C/c2c[nH]c3ccccc23)cc1 | – | 5.6µM | – | –
Cc1ccc(S(=O)(=O)Nc2ccc(NC(=O)Nc3ccc(F)cc3F)cc2)cc1 | – | 5.62µM | – | –
NC(=S)N=Nc1c(O)n(Cc2ccccc2)c2ccccc12 | – | ? | – | ?
O=C(/C=C/NNC(=O)c1ccc(Br)cc1)c1ccccc1 | – | ? | – | ?
O=[N+]([O-])c1ccc(/C=C/c2ccc3cccc(O)c3n2)cc1 | – | – | – | –
O=[N+]([O-])c1cc(C(F)(F)F)ccc1NCCCCNS(=O)(=O)c1ccc(Cl)cc1 | – | – | – | –[1.53 µM]
Cc1cc(Nc2ccccc2C(=O)O)ccc1Cl | · | · | – | ·
CCc1ccc(CNC(=O)c2sc3ncccc3c2-n2c(C)ccc2C)cc1 | – | ? | · | –
O=C(CSc1ncc2c(n1)-c1ccccc1N(Cc1ccc(Cl)cc1)S2(=O)=O)c1ccc(Cl)cc1 | – | – | · | –
Cc1cccc(CN(Nc2ccccc2)c2ccccc2)n1 | – | 10µM | – | –
CCCNC(=O)C1CCN(Cc2cc3ccccc3n2Cc2ccccc2)CC1 | – | ? | · | –
C=CC(=O)O | · | · | – | ·
Cc1cc(C(=O)COC(=O)C2=COCCO2)c(C)n1-c1cccc(F)c1 | – | 10µM | – | –
Cc1ccc(Nc2nccc(N(C)c3ccc4c(C)n(C)nc4c3)n2)cc1S(N)(=O)=O | · | · | – | ·
Cc1ccccc1Cn1c(CN2CCC(C(=O)NCCc3ccccc3)CC2)cc2ccccc21 | – | 11µM | · | –
COc1cccc(/C=C2\SC(=S)N(CCCC(=O)N3CCCCC3)C2=O)c1 | – | ? | – | –
CCOc1ccc(NC(=O)C2CCN(C(=O)N3CC(C)Oc4ccc(Cl)cc43)CC2)cc1 (centres undefined) | – | – | · | –
COc1ccc(CC(=O)NCc2nn(-c3ccccc3)nc2C)cc1OC | – | – | – | –
CC(C)C[C@H](NC(=O)OC(C)(C)C)c1nnc(SCc2ccccc2)o1 | – | 8.91µM | – | –
Cc1cc(C(c2ccc(C)o2)c2ccc(C)o2)c(O)c([N+](=O)[O-])c1 | – | 10µM | – | –
O=C1NN(c2ccccc2)C(=O)C1=Cc1ccccc1 | – | 3.98µM | – | ?
